# Bioassay records from PubChem.
# Compounds with a hit are over-represented: about 3.6% of the library has one in this group of screens.
# ClpP mod: qHTS Assay for Activators of ClpP. actives 1.9% (n = 340,000). purified B. subtilis ClpP, FRET peptide cleavage, 20 min. ATP-dependent Clp protease proteolytic subunit (Bacillus subtilis (strain 168)), P80244. Potency, µM (doses to about 57.5 µM); active means well fitted falling curve with a large enough effect; inconclusive means small, poorly fitted or top-dose-only effect; inactive means no such curve, though single readings can be large or run the other way; further: the source files actives as falling curves though it sought activators and does not explain the sign; nearly all actives have a fitted effect of over 65% in size
# Target sequence (P80244 whole entry, looked up): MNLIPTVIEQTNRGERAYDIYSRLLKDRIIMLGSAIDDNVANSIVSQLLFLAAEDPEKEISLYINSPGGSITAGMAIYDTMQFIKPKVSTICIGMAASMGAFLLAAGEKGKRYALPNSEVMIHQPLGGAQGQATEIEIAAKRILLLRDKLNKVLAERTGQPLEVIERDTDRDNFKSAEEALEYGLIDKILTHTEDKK
#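 Purified B. subtilis ClpP, 10 microg/mL final in Tris/HCl pH8 with KCl, BSA, glycerol and Tween-20, cleaved an Abz/nitrotyrosine-quenched decapeptide. Fluorescence (ex 320, em 430) was read at 0 and 20 min at room temperature. Delta was normalized to 5.8 microM ADEP and DMSO/no-enzyme controls.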
# aSyn yeast inh: inhibitors of alpha-synuclein toxicity in yeast | actives 0.14% (n = 370,000) | Yeast expressing alpha-synuclein, growth rescue, BacTiter-Glo, 24 h | AID 652106 | Potency, µM (series often up to 46.1 µM), most hits filed as activators; further: nearly all actives have a fitted effect of over 65% in size
#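 Galactose-induced alpha-syn yeast (OD600=0.02, raffinose-pregrown) + pinned cpd, 24 hr, 30 deg C; growth by BacTiter-Glo luminescence. Growth restoration scores as activation.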
# TDP43 rescue: TDP-43 toxicity inhibition in yeast | TDP-43 expressing yeast growth rescue, BacTiter-Glo, 24 h | Potency, µM (doses to about 46.1 µM), hits mostly activators | actives 1.8% (n = 410,000); further: nearly all actives have a fitted effect of over 50% in size
#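 Galactose-induced TDP-43 yeast, OD600=0.02, compound pinned; 24 hr, 30 deg C; BacTiter-Glo luminescence for growth. Inhibitors of TDP-43 toxicity read as activators.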
# Abeta yeast res: compounds reversing amyloid beta toxicity in yeast; yeast expressing A-beta42, growth rescue, OD600, 48 h; response scale: 0% DMSO, 100% iron-clioquinol control; Potency, µM (series often up to 46.1 µM), usual class: activators; actives 0.063% (n = 410,000); further: nearly all actives have a fitted effect of over 55% in size
#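 Yeast A-beta toxicity model in growth medium with pinned compounds, 48 h at 30 C; growth read as absorbance at 600 nm. Normalized to FeCl3/clioquinol equimolar mix (positive) and DMSO (negative).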
# Mm-Cpn inhibitor: M. maripaludis TRiC chaperonin inhibition | Potency, µM (series often up to 76.9 µM), actives largely listed as inhibitors | purified Mm-Cpn ATPase, ADP Transcreener TR-FRET | AID 504842 | actives 0.031% (n = 330,000); further: nearly all actives have a fitted effect of over 80% in size
#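 Compound-treated chaperonin, 25 nM final, turns over 10 uM ATP at 37°C for 30 min following a 10 min preincubation; ADP generated competes with ADP-d2 for Eu-cryptate antibody, lowering FRET.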
# FUS yeast rescue: suppressors of FUS proteinopathy in yeast; S. cerevisiae FUS-expressing, growth rescue, OD600, 24 h; Potency, µM (series often up to 76.6 µM), hits mostly activators; actives 0.24% (n = 390,000); AID 1347120; further: nearly all actives have a fitted effect of over 55% in size
#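 Steps: raffinose overnight preculture; dilution to OD 0.005 in 2% galactose minimal medium; compound addition (concentration series); 24hr at 30C, 99% humidity; absorbance read at 600 nm.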
# Numbers stand for hits; - = inactive; ? = inconclusive; . = no result given; [ ] = another dose, or the depositor's remark. Unless noted, the call rests on the fitted dose curve; in most records, active means well fitted curve in the direction sought with a large enough effect; inconclusive means small, poorly fitted or top-dose-only effect, or another doubt; inactive means no such curve, though single readings can be large; an effect the other way counts as inactive or inconclusive.
SMILES,ClpP mod,aSyn yeast inh,TDP43 rescue,Abeta yeast res,Mm-Cpn inhibitor,FUS yeast rescue
COc1ccc2c(c1)NC(C)(C)C=C2C,.,-,-,-,-,-
CC1CCN(C(=O)COC(=O)c2cc(Cl)cc(Cl)c2N)CC1,28µM,-,-,-,-,-
COc1ccc2cc(CN(CCc3ccccc3)Cc3nnnn3CC3CCCO3)c(=O)[nH]c2c1 (stereo not drawn),-,-,-,-,-,-
CCOc1ccccc1C(=O)Nc1cc(Cl)ccc1O,-,-,2.8µM,-,-,-
Clc1cccc(Nc2c3c(nc4ncnn24)CCC3)c1,-,-,-,-,-,-
COc1ccc(-n2c(NC(=O)c3ccco3)c(C#N)c3nc4ccccc4nc32)cc1,-,-,-,-,-,-
COc1ccc(NC(=O)c2ccco2)cc1NC(=O)c1ccc(C)c(C)c1,-,.,15.8µM,-,.,-
CCCN(C(=O)Cc1nc(-c2ccc(OC)cc2)no1)c1ccccc1C,-,.,-,-,.,?
COc1cccc(NC(=O)CCSc2nc(-c3ccco3)cc(C(F)(F)F)n2)c1,-,.,-,-,.,-
CCNC(=O)c1ccc(CSc2nc3cccnc3n2Cc2ccc(OC)cc2)cc1,-,.,-,-,.,-
OCC1OC(n2ccc3c(SCc4ccccc4)ncnc32)C(O)C1O (stereo not drawn),35µM,-,-,-,.,.
Cc1ccc(N(CC(=O)Nc2ccccc2C(=O)NCc2ccco2)S(=O)(=O)c2ccccc2)cc1C,22µM,-,-,-,-,-
COc1cccc(-c2cc(C(=O)NCCc3ccc(C)cc3)[nH]n2)c1,-,.,-,-,.,-
Cc1cccc2sc(NNC(=O)c3ccc(S(=O)(=O)N4CCCC(C)C4)cc3)nc12 (stereo not drawn),-,-,5.6µM,-,-,?
Cc1ccn2c(=O)c(NC(=O)c3cccc([N+](=O)[O-])c3C)c(C)nc2c1,-,.,-,-,.,-
CCCCCN(C(=O)CCC(=O)OCC(=O)c1ccc(F)c(F)c1)c1c(N)n(CCCC)c(=O)[nH]c1=O,-,-,-,-,-,28.2µM
COC(=O)c1ccccc1NC(=O)N1CCCC1,16µM,-,-,-,-,-
COc1ccc2sc(-c3ccc(S(C)(=O)=O)cc3)c(-c3ccc(SC)cc3)c2c1,-,-,-,-,20µM,-
CC(=O)Nc1ccccc1OCC(=O)c1cc(C)n(Cc2cccs2)c1C,-,-,22µM,-,-,-
O=C(Nc1ccc2c(c1)CCCN2C(=O)c1cccs1)c1ccccc1Cl,-,.,-[9.22 µM],-,.,?
CCN(CCO)c1nc(SC)nc2c1sc1nc(-c3ccco3)c3c(c12)CCC3,-,-,10µM,-,-,.
O=C(NCCCN1CCOCC1)c1cc2ccccc2oc1=O,28µM,.,-,-,-,-
COc1ccc(/C=C/C(=O)Nc2cc(C(F)(F)F)ccc2Cl)cc1OC,-,-,?,-,-,.
CN(C(=O)c1ccc(-c2nn(C)c(=O)c3ccccc23)cc1)c1ccccc1,-,.,14µM,-,-,-
CCOC(=O)CN1C(=O)N(c2ccc(C)c(C)c2)S(=O)(=O)c2ccccc21,-,.,-,-,.,-
N/C(=N\OC(=O)CC1CCCCC1)c1cccc([N+](=O)[O-])c1,.,-,?,-,-,-
COc1ccccc1CC1(C)C(=O)Nc2c(Cl)cccc21 (stereo not drawn),-,?,?,-,.,-
COc1ccc(-c2csc(C(O)c3cccc(OC)c3)n2)cc1 (stereo not drawn),-,3.55µM,20µM,?,.,-
O=S(=O)(Nc1ccc(F)cc1Cl)c1ccc(-c2cnc(C3CC3)o2)cc1,-,?,35.5µM,?,-,-
CCOC(=O)c1ccccc1NCN1C(=O)CSC1=O,28µM,-,-,-,-,-
